Growth data for 13 compounds are collected here from PubChem BioAssay (NCI).

Test in all cases: NCI-60 one-dose screen, 48 h (100 = growth as untreated, 0 = no growth, -100 = all killed)
Holding throughout (details): 10 µM unless noted

Test [1] deals with NCI-H23 lung.
Test [2] relates to NCI-H226 lung.
Test [3] deals with NCI-H322M lung.
Test [4] deals with HOP-62 NSCLC.
Test [5] deals with NCI-H460 lung.
The test system of test [6] is HOP-92 NSCLC.
Test [7] has as its system NCI-H522 lung.
Test [8] has as its system A549/ATCC NSCLC.
For test [9], the system named is 786-0 renal.
For test [10], the system named is COLO 205 colon.

The panel holds about 83,000 compounds, 20% with a hit somewhere; the sample as a whole holds those more often.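 The test compound was applied at a single concentration to cells in 96-well plates for 48 hours, and percent growth was recorded.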 A number with no mark means an inactive call. The source made the active and inactive calls. Rule for the calls: active = growth percent below 10; inactive = the rest.

As to `COc1ccc(C(=O)Cn2c(C(=O)c3ccccc3)nc3ccccc32)cc1`, the growth is 28.2% in test [1]; 38.5% in test [2]; 78.7% in test [3]; 40.6% in [4]; 8.51% (active) in test [5]; 54.7% in test [6]. The growth in test [7] was -28.1% (active); in test [8], 31.8%; in test [9], 43.6%; in test [10], 51%.

As to `C[C@H](c1nc2ccc(N)cc2[nH]1)[C@H]1CC[C@H]2[C@@H]3CCC4=CC(=O)CC[C@]4(C)[C@H]3CC[C@]12C`, the growth in test [1] is 85.8%; in test [2], 91%; in test [3] it was 91.7%; in [4], 96.2%; in test [5], 97.1%; in test [6], 43.9%. For the same compound, the growth in test [7] is 84.3%; in test [8], 96.7%; in test [9], 59.4%; in test [10], 81.4%.

Turning to `CCOC(=O)CSc1nc2ccccc2c(=O)n1Cc1ccc(S(N)(=O)=O)cc1`, the growth in test [1] was 98%; in test [2] it was 100%; in [3], 99.7%; in test [4] it was 95.5%; in [5], 101%; in test [6], 94.6%. Besides, the growth was 91.3% in [7], 98% in [8], 104% in test [9] and 106% in [10].

For `O=C1C=CC(=O)N1c1cccc(Cl)c1`, the growth in test [1] is 103%; in [2] it was 107%; in test [3] it was 121%; in test [4], 101%; in test [5], 111%; in test [6], 76%. Besides, the growth in test [7] was 69.9%; in test [8], 93%; in [9] it was 105%; in test [10], -6.46% (active).

Turning to `CCCCCCNC(=O)Nc1ccc2cc3ccc(NC(=O)NCCCCCC)cc3nc2c1`, the growth in [1] was -39% (active); in test [2], 79.5%; in test [3], 22.8%; in test [4] it was 18.1%; in test [5], -11.9% (active); in [6], 68.9%. Besides, the growth in test [7] is -67.1% (active); in test [8] it was 23.7%; in [9], 27.5%; in test [10], 17.5%.

Turning to `O=C(Nc1cccc(C2=NCCN2)c1)c1ccc(-c2ccc(C(=O)Nc3cccc(C4=NCCN4)c3)cc2)cc1`, the growth in test [1] is 73%; in test [2], 84%; in test [3], 93.8%; in test [4], 113%; in test [5] it was 37.8%; in test [6], 90.9%. In addition, the growth in test [7] is 60.5%; in [8], 74.9%; in test [9], 86.2%; in test [10], 43.9%.

Turning to `COC(=O)/C=C1\S/C(=N\NC(=O)c2cc3ccc2/C=C\c2ccc(cc2)/C=C\3)N(Cc2ccccc2)C1=O`, the growth is 77.4% in [1]; 64.8% in test [2]; 93.3% in [3]; 77.2% in test [4]; 93.7% in [5]; 75.5% in test [6]. In addition, the growth is 15.9% in test [7], 77% in test [8], 49.6% in test [9] and 72.7% in [10].

`C=C1C(=O)O[C@H]2[C@H]1CC/C(COC(=O)NCCc1c[nH]c3ccc(OC)cc13)=C\CC[C@@]1(C)O[C@@H]21`: the growth was 73.9% in test [1]; 51% in [2]; 87.2% in test [3]; 83.4% in test [4]; 69.4% in test [5]; -8.74% (active) in test [6]. The growth is -74.2% (active) in test [7], 64.2% in test [8], -35.4% (active) in [9] and -47.2% (active) in [10].

Regarding `O=C1Nc2cc(-c3ccc(NS(=O)(=O)c4ccccc4)cc3)ccc2/C1=C/c1ccc[nH]1`, the growth in test [1] was 29.9%; in test [2], 65.9%; in [3], 49.6%; in [4], 106%; in test [5], 11.4%; in test [6] it was 95.7%. Also, the growth in test [7] is 76.4%; in [8], 86.6%; in test [9], 108%; in test [10], 125%.

As for `C#Cc1cccc(NC(=O)c2cccc(NC(=O)CCl)c2)c1`, the growth in [1] was -77.6% [8.25 µM] (active); in [2], -32% [8.25 µM] (active); in test [3] it was 58.8% [8.25 µM]; in [4], -24.9% [8.25 µM] (active); in test [5] it was -60.8% [8.25 µM] (active); in [6], -65.3% [8.25 µM] (active). Besides, the growth in test [7] is -65.8% [8.25 µM] (active); in test [8] it was 1.7% [8.25 µM] (active); in test [9] it was -71.8% [8.25 µM] (active); in test [10], -53% [8.25 µM] (active).

On to `O=C1OC(Cc2ccccc2)C1c1ccccc1` (stereo not given), for which the growth in [1] is 106%; in test [2], 102%; in test [3], 110%; in test [4], 104%; in test [5] it was 107%; in test [6], 104%. Moreover, the growth in test [7] was 89.7%; in test [8] it was 95.9%; in test [9], 102%; in [10], 109%.

Regarding `c1ccc2c(-c3c[nH]c4ccccc34)c3c(cc2c1)[nH]c1ccccc13`, the growth in [1] is 69.9%; in [2] it was 86.2%; in [3] it was 83.7%; in test [4] it was 60.4%; in test [5], 68.9%; in test [6] it was 83.3%. For the same compound, the growth was 51.7% in test [7], 62% in test [8], 51.9% in [9] and 83.3% in [10].

Consider `CCc1c2c(nc3ccc(OCc4ccc(B(O)O)cc4)cc13)-c1cc3c(c(=O)n1C2)COC(=O)[C@]3(O)CC`, for which the growth in [1] is -35.8% (active); in test [2] it was -21.4% (active); in test [3], 15.7%; in test [4], -17% (active); in [5], 2.12% (active); in test [6], -4.54% (active). Moreover, the growth in test [7] was -9.3% (active); in test [8] it was 7.22% (active); in test [9], -13.7% (active); in [10], 13.6%.
